The record followed here is PubChem BioAssay (NCATS).

Where “and” joins values, the source holds several entries; their conditions need not be identical. Identical values can stand only once. Records with an inconclusive call do not appear. Calls of active or inactive are those of the source. Unless noted, calls come from the whole dose curve.

Experiment [1] is described as follows: Confirmatory qHTS to identify inhibitors of SARS-CoV-2 cell entry (AID 1645844). Note: nearly all actives have a fitted effect of over 45% in size. Note: potency is the fitted concentration of half-maximal effect. In short, it runs like this: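 HEK293-ACE2, overnight seeding; cpd 1 h, 37C/5% CO2; + SARS-CoV-2-S MLV PP (Wuhan-Hu-1, ΔC19); 48 h; Bright-Glo luminescence. Data normalised to S PP and bald PP wells.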
Experiment [2] in a line: Cytotoxicity counterscreen for inhibitors of SARS-CoV-2 cell entry (AID 1645845). For activity change, negative = cytotoxicity: % is set by controls: 0 for no effect and ±100 for the full control effect. Note: nearly all actives have a fitted effect of over 50% in size. The following applies: outcome: dose series up to 57.1 µM unless noted. In short, it runs like this:
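Counterscreen run in the same HEK293-ACE2 line as the pseudotyped-particle entry assay, without particles. Viability after 48 h at 37 C was read as ATP luminescence, scaled between cell-containing and cell-free wells.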
(Counterscreens check selectivity or assay interference.)

The nature of experiment [3]: Primary qHTS to identify inhibitors of SARS-CoV-2 cell entry (AID 1645846). Note: nearly all actives have a fitted effect of over 45% in size. Note: potency is the fitted concentration of half-maximal effect. The following applies: SARS-CoV-2 pseudovirus cell entry assay, luminescence; activity change, negative = inhibition: at 57.1 µM (top of the series) unless noted. In outline:
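Luminescence readout (Bright-Glo luciferase) 48 h after pseudoparticle addition. HEK293-ACE2 cells, 1500/well; compound pre-incubation 1 h; Normalized to spike PP and bald PP.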
A general note: In qHTS, concentration-response curves come from the screen itself.

Experiment [4] is described as follows: VSVG counterscreen qHTS to identify inhibitors of SARS-CoV-2 cell entry (AID 1645847). For activity change, negative = inhibition: % is set by controls: 0 for no effect and ±100 for the full control effect. Note: nearly all actives have a fitted effect of over 65% in size. Note: potency is the fitted concentration of half-maximal effect. In outline:
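HEK293-ACE2 cells (Expi293F stably expressing human ACE2) were pretreated with compound for 1 h at 37 °C, then infected with MLV-based VSV-G pseudotyped particles for 48 h. Luciferase luminescence was normalized to VSV-G PP and bald PP wells.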

In experiment [5] the target is Cytochrome P450 2C9 (Homo sapiens) (UniProt P11712). Briefly: Cytochrome P450 family 2 subfamily C member 9 (CYP2C9) small molecule antagonists: luciferase biochemical (cell-free) qHTS assay (AID 1645842; active = well fitted curve in the direction sought with a large enough effect in the repeat runs; an effect the other way counts as inactive or inconclusive; note: nearly all actives have a fitted effect of over 55% in size; note: potency is the fitted concentration of half-maximal effect; for activity change, negative = inhibition: % is set by controls: 0 for no effect and ±100 for the full control effect). In outline: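 P450-Glo CYP2C9 system: proluciferin substrate with enzyme in mix containing 0.4% BSA, 10 min at room temperature, then NADPH regeneration solution added and incubated 1 h at 37C. Detection reagent stopped reaction; luminescence read after 20 min as RLU.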

Experiment [6] has as its target Cytochrome P450 3A4 (Homo sapiens) (UniProt P08684). Briefly: qHTS Assay for Inhibitors and Substrates of Cytochrome P450 3A4 (AID 884; active = well fitted curve in the direction sought with a large enough effect; an effect the other way counts as inactive or inconclusive; note: % is set by controls: 0 for no effect and ±100 for the full control effect; nearly all actives have a fitted effect of over 50% in size). In short, it runs like this:
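Luminescent readout of luciferin produced by CYP3A4 (20 nM) dealkylation of Luciferin-PPXE, 25 uM (its KM). NADPH-driven reaction ran 60 min at RT after 10 min compound preincubation; data scaled to 57 uM ketoconazole as 100% inhibition.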

A short description of experiment [7]: Confirmation and Secondary Assay for Modulators of Hemoglobin Beta Chain Splicing at IVS2 654 locus (AID 910; active = well fitted curve in the direction sought with a large enough effect; an effect the other way counts as inactive or inconclusive;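 note: HeLa cells stably carrying EGFP split by mutant beta-globin IVS2-654 intron; % of control where 0% means no effect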). In outline: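 HeLa cells stably expressing EGFP interrupted by β-globin IVS2-654 intron, seeded overnight in Opti-MEM/2% FCS, then treated 2 days at 37 °C. Restored splicing read as total peak GFP intensity per well by laser scanning cytometry (488 nm excitation, 500–520 nm emission); 500 nM antisense PNA as control.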

Experiment [8] in a line: Confirmation and Secondary Assay for Modulators of Hemoglobin Beta Chain Splicing at IVS2 705 locus (AID 930; active = well fitted curve in the direction sought with a large enough effect; an effect the other way counts as inactive or inconclusive;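 note: HeLa cells stably expressing the EGFP-705 splicing reporter; % of control where 0% means no effect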). In short, it runs like this:
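Restored EGFP fluorescence after 2-day compound exposure reports splicing correction in IVS2-705 EGFP reporter HeLa cells; positive control was 500 nM splice-blocking PNA oligo. Signal measured as well total peak GFP intensity (488 nm excitation).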

Experiment [9] has as its target Ubiquitin carboxyl-terminal hydrolase 1 (Homo sapiens) (UniProt O94782). Briefly: Inhibitors of USP1/UAF1: Pilot qHTS (AID 504865; active = well fitted curve in the direction sought with a large enough effect; an effect the other way counts as inactive or inconclusive;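 note: rhodamine fluorescence freed from ubiquitin-rhodamine substrate followed over time; top concentration of the series differs between compounds; % is set by controls: 0 for no effect and ±100 for the full control effect; nearly all actives have a fitted effect of over 35% in size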). In short, it runs like this:
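USP1/UAF1 complex (1nM) preincubated with compound 15 min at room temperature, then Ub-Rho substrate (150nM final) added. Fluorescence read kinetically at 480/540 nm, 6 reads every 60 seconds. Buffer: 50mM HEPES pH 7.8, 0.5mM EDTA, 0.1 mg/ml BSA, 1mM TCEP, 0.01% Tween-20.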

The target of experiment [10] is Cytochrome P450 2D6 (Homo sapiens) (UniProt P10635). Briefly: Cytochrome P450 family 2 subfamily D member 6 (CYP2D6) small molecule antagonists: luciferase biochemical (cell-free) qHTS assay (AID 1645840; active = well fitted curve in the direction sought with a large enough effect in the repeat runs; an effect the other way counts as inactive or inconclusive; note: nearly all actives have a fitted effect of over 55% in size; note: potency is the fitted concentration of half-maximal effect; for activity change, negative = inhibition: % is set by controls: 0 for no effect and ±100 for the full control effect). In short, it runs like this:
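P450-Glo CYP2D6 system: proluciferin substrate converted by enzyme to luciferin, read by luminescence proportional to activity. Enzyme-substrate mix with compound 10 min at room temperature, then NADPH regeneration 1 h before detection reagent.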

For experiment [11], the target named is Glutathione peroxidase 1 (Homo sapiens) (UniProt P07203). Briefly: Primary qHTS Assay for Inhibitors of Recombinant Selenoprotein Glutathione Peroxidase 1 (GPX1) (AID 1845191; active = well fitted curve in the direction sought with a large enough effect; an effect the other way counts as inactive or inconclusive; note: % is set by controls: 0 for no effect and ±100 for the full control effect; nearly all actives have a fitted effect of over 65% in size). In outline:
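GR-coupled readout: NADPH consumption tracked by fluorescence, ex 340/em 450 nm, at t=0 and after 15 min at RT. Final mix 10 nM GPX1, 1 mM GSH, 0.5 mM CHP, 0.5 mM NADPH, 100 nM GR, 0.01% BSA, following 30 min enzyme–compound preincubation.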

Cytochrome P450 2C9 (Homo sapiens), sequence (P11712 whole entry, looked up): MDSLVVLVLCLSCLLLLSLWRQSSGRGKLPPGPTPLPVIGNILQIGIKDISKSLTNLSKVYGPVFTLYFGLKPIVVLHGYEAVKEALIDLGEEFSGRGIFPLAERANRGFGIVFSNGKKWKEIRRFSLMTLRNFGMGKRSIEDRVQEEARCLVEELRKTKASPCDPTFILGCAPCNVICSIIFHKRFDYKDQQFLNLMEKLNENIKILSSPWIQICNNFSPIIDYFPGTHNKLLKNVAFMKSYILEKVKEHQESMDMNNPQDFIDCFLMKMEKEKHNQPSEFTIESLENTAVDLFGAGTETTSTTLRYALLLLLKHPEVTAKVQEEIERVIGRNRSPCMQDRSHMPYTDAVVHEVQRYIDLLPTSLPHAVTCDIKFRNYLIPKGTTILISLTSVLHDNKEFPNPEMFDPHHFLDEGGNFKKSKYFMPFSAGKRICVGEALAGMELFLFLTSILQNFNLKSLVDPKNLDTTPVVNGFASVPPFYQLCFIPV
Cytochrome P450 2D6 (Homo sapiens), sequence (P10635 whole entry, looked up): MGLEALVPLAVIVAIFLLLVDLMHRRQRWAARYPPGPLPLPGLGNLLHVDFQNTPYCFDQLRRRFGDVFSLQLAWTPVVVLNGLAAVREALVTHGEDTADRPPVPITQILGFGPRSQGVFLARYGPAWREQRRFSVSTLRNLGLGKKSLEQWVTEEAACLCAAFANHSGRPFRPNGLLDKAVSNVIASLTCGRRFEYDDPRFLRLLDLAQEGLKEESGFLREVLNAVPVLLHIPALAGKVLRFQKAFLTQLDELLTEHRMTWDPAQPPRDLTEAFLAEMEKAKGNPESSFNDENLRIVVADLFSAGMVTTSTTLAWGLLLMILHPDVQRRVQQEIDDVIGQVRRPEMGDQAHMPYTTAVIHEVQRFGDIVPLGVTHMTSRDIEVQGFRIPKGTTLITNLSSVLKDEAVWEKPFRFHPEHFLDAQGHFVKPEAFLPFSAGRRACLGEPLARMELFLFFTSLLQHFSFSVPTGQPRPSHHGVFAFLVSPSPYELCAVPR
Glutathione peroxidase 1 (Homo sapiens), sequence (P07203 whole entry, looked up): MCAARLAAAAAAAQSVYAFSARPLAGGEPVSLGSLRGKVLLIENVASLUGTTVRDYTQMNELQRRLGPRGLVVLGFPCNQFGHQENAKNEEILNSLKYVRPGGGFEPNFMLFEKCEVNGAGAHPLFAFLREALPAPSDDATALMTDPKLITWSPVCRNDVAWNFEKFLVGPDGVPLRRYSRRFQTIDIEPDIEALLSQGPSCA
Cytochrome P450 3A4 (Homo sapiens), sequence (P08684 whole entry, looked up): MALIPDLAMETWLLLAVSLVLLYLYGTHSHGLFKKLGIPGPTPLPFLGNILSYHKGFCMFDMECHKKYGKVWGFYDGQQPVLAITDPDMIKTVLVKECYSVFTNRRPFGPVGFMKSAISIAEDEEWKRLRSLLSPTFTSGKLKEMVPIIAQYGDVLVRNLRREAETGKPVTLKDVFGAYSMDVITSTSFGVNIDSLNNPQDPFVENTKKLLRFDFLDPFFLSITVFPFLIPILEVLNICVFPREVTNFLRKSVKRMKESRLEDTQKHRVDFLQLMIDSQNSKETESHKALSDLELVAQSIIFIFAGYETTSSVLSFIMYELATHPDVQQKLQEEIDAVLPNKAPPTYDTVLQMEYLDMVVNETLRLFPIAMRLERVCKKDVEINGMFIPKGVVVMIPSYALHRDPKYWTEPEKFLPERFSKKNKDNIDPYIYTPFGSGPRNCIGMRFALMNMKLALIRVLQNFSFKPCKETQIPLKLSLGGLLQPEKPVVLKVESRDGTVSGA
Ubiquitin carboxyl-terminal hydrolase 1 (Homo sapiens), sequence (O94782 whole entry, looked up): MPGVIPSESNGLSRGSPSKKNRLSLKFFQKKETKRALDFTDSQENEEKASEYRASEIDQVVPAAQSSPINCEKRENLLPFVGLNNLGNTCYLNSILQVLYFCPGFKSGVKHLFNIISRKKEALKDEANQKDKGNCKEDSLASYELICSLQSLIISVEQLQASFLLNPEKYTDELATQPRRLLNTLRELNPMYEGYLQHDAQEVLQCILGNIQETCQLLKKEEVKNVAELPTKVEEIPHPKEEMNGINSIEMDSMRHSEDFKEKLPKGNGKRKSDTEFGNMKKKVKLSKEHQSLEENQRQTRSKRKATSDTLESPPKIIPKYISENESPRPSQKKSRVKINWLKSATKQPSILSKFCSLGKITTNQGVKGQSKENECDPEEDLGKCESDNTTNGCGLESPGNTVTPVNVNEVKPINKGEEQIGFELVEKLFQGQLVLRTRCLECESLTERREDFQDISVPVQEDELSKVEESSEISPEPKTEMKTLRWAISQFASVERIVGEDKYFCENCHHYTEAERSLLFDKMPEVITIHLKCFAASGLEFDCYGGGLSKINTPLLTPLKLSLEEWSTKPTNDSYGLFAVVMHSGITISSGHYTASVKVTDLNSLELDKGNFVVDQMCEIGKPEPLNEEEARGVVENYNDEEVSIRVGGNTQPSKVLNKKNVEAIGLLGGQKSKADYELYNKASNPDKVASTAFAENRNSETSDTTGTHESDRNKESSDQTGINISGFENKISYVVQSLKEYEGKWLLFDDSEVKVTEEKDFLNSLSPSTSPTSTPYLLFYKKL

Regarding `CS[C@H]1SC[C@@H]2C(=O)N(C)[C@H](C(C)C)C(=O)OC[C@H](NC(=O)c3cnc4ccccc4n3)C(=O)N[C@H](C)C(=O)N(C)[C@H]1C(=O)N(C)[C@H](C(C)C)C(=O)OC[C@H](NC(=O)c1cnc3ccccc3n1)C(=O)N[C@H](C)C(=O)N2C`, the Potency is 8.6 nM (active) in [1] and 7.6 nM (active) in [4]. In addition, in experiment [2], the Potency result was “inactive”. Moreover, the activity change, negative = inhibition in experiment [3] was -94.2%.
For `Cc1c(-c2ccc(-c3ccccc3F)cc2)nc2ccc(F)cc2c1C(=O)O` the same measures were 108 nM (active), 136 nM (active), “inactive” and -89.2%.
For `CC(C)(N)Cc1ccccc1`, the Potency result in experiment [5] is “inactive”.
Consider `O=C(c1ccc(Nc2nc(C3CC3)cn3c(-c4cn[nH]c4)cnc23)c(F)c1)N1CCOCC1`, for which the Potency in experiment [1] was 3410 nM (active); in [4], 8570 nM (active). The Potency entry in [2] was “inactive”. Further, the activity change, negative = inhibition in experiment [3] was -58.9%.
With `Cc1c[nH]c2ncnc(N3CCC(CN)(C(=O)Nc4cccc(OC(=O)N(C)C)c4)CC3)c12`, the Potency result in experiment [1], in experiment [2] and in experiment [4] was “inactive” throughout. For the same molecule, the activity change, negative = inhibition in [3] is -8.16% and -70.1%.
On to `CN1CCC(c2c(O)cc(O)c3c(=O)cc(-c4ccccc4Cl)oc23)C1CO` (stereo unspecified), for which the figures for the Potency in experiment [1], in [3] and in experiment [4] were 3040 nM (active), 2820 nM (active) and 2410 nM (active), respectively. The Potency result in experiment [2] was “inactive”.
For `CC(=O)N1CCN(CCOc2ccc(C3CCN(C4=Nn5c(nnc5C(F)(F)F)CC4)CC3)cc2)CC1`, the Potency in [1] and in [4] was 19200 nM (active) throughout. Further, the Potency entry in [2] is “inactive”. Also, in experiment [3], the activity change, negative = inhibition was -91.8%.
Regarding `CC(=O)Oc1ccc(Cl)c2cccnc12`, the Potency result in [6], in experiment [7], in experiment [8], in [9], in experiment [10] and in experiment [5] was “inactive” each time.
`Nc1ncc(C(=O)NC2CN(C(=O)C3CC3)C2)c2ccc(-c3cccc(F)c3)nc12`: the Potency in experiment [1] was 2710 nM (active). Moreover, in [2], the Potency result is “inactive”.
With `CS(=O)(=O)c1ccc(-c2cnc(NCc3ccco3)n3cnnc23)cc1`, the Potency in [1] is 27100 nM (active). Also, the Potency entry in [2] and in [4] was “inactive” each time. Further, the activity change, negative = inhibition in experiment [3] is -43.5%.
For `CCNCCS(=O)(=O)NC[C@@]1(c2ccccc2)SC(NC(=O)C(C)(C)C)=NN1C(=O)C(C)(C)C`, the Potency was 60.7 nM (active) in experiment [1] and 54.1 nM (active) in [4]. Besides, the Potency result in experiment [2] was “inactive”. Also, the activity change, negative = inhibition in experiment [3] was -77.9%.
With `CCCCNc1ncc(-c2ccc(CN3CCOCC3)cn2)c(NC2CCC(O)CC2)n1` (stereo unspecified), the Potency in experiment [1] was 1050 nM (active). The Potency result in experiment [2] is “inactive”.
Take `COc1cc(OC)c(/C=C/S(=O)(=O)Cc2ccc(OC)c(OP(=O)(O)O)c2)c(OC)c1`: the results for the Potency in experiment [1] and in experiment [4] were 17.5 nM (active) and 39.3 nM (active), respectively. Also, the Potency result in [2] is “inactive”. Moreover, the activity change, negative = inhibition in experiment [3] is -77.7%.
`CCN1CCN(C(c2ccc(Cl)cc2)c2ccc(Cl)cc2)CC1`: the Potency in experiment [10] is 952 nM (active). The Potency result in experiment [5] and in experiment [11] was “inactive” throughout.
As to `NC(=O)/C(=C/n1cnc(-c2cc(C(F)(F)F)cc(C(F)(F)F)c2)n1)c1cncnc1`, the figures for the Potency in [1], in experiment [3] and in [4] were 607 nM (active), 1260 nM (active) and 108 nM (active), respectively. The Potency result in experiment [2] was “inactive”.
Regarding `C=CCC1(CC(C)C)C(=O)NC(=O)NC1=O`, the Potency result in experiment [10] and in experiment [5] was “inactive” in each case.
With `CCOc1ccc(NC(=O)Cn2cc(C(=O)c3ccccc3)c3ccccc32)cc1`, the Potency in [5] was 16900 nM (active).
On to `COc1cc2c3c(n(CCCn4ccnc4)c(=O)c2cc1OC)-c1cc2c(cc1C3=O)OCO2`, for which the Potency in experiment [1] is 48.2 nM (active); in experiment [4] it was 60.7 nM (active). Further, the Potency result in experiment [2] is “inactive”. Moreover, the activity change, negative = inhibition in [3] is -94.4%.
With `CC[C@@]1(O)C(=O)OCc2c1cc1n(c2=O)Cc2c-1nc1ccccc1c2CCNC(C)C`, the Potency in experiment [1] was 5.4 nM (active); in [4], 6.1 nM (active). Besides, the activity change, negative = cytotoxicity in experiment [2] was -47.2% [at 5.25 µM] (inactive). Also, the activity change, negative = inhibition in [3] was -96.8% [at 5.25 µM].
In the case of `CCOC(=O)/C=C/[C@H](C[C@@H]1CCNC1=O)NC(=O)[C@@H](CC(=O)[C@@H](NC(=O)c1cc(C)on1)C(C)C)Cc1ccc(F)cc1`, the Potency result in experiment [10] is “inactive”. In [5], the Potency is 4770 nM (active).
Consider `O=C(O)c1ccc(-c2c[nH]c3ncc(-c4ccccc4)cc23)cc1C1CCCC1`, for which the Potency in [1] was 1360 nM (active); in experiment [3] it was 2820 nM (active); in [4], 541 nM (active). The Potency entry in experiment [2] is “inactive”.
